Each structure is given as a SMILES string. Records with an inconclusive call do not appear. Where a call stands in place of a potency, no number is given. The source made the active and inactive calls. The call rests on the fitted dose curve; in most records, active means well fitted inhibition curve with a large enough effect; inconclusive means small, poorly fitted or top-dose-only effect; inactive means no such curve, though single readings can be large or run the other way.

Consider 8 compounds from PubChem BioAssay (NCATS).

The nature of the experiment: ZIKV-mCherry secondary qHTS for Zika virus inhibitors (AID 1347158). Further: top concentration of the series differs between compounds. Particulars: Vero cells, ZIKV-mCherry infection imaging, 48-72 h; series mostly up to 49.2 µM. Summed up:
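Vero cells, 5,000/well, plated overnight at 37 °C, then compound added and infected with recombinant ZIKV-mCherry at MOI 1 for 48-72 h. PFA-fixed, Hoechst nuclear stain, high-content imaging; cells with mCherry intensity above 450 RFU scored infected, reported as percent infection.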
In general terms: qHTS replaces the single test concentration by a dilution series.
`O=C(O)c1cc(-c2ccc(C(F)(F)F)cc2)nc2n[nH]c(-c3ccccc3)c12`: the Potency result was “inactive”.
As for `COC(=O)c1ccc([C@H]2Nc3ccc(S(=O)(=O)Nc4ccc(C)cc4)cc3[C@H]3C=CC[C@H]32)cc1`, the entry is “inactive”.
As for `O=c1oc2cc(O)ccc2cc1-c1nc(-c2ccc(Cl)c(Cl)c2)cs1`, the Potency result was “inactive”.
Consider `COc1cc(C2Nc3ccccc3-c3nnc(SCc4ccc(Cl)cc4)nc3O2)ccc1OCC(=O)O` (stereo not drawn), for which the Potency entry was “inactive”.
The entry for `O=C(O)c1cc(-n2c(/C=C\c3ccc(F)cc3)nc3ccccc3c2=O)ccc1Cl` is “inactive”; for `O=C(O)CSc1nc2ccc(NC(=O)COc3ccc(Cl)cc3)cc2s1` it is “inactive”.
As for `O=C(Nc1cccc(C(=O)OCc2cc(=O)n3nc(C4CC4)sc3n2)c1)c1cccc(F)c1`, the entry is “inactive”; as for `O=C(O)Cn1nnc(-c2ccc(OCc3cccc(C(F)(F)F)c3)cc2)n1`, “inactive”.
